Usually inhibition stands for the drop in the measured response relative to a control, in per cent.

Out of some 85,000 compounds screened, about 120 (0.14%) were called active. This is one part of a sample in which actives are shown more often than they occur.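 How the source made its calls: active means inhibition above 20%; inactive means inhibition below 20%.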

This assay is described as follows: clotrimazole potentiators killing Candida biofilms, primary screen, with clotrimazole, Alamar Blue (AID 834).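 Further: preformed 24 hr biofilms exposed to compound for 48 hr; 0% = biofilm without compound and 100% = blank killed by clotrimazole plus chlorhexidine.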 Particulars: C. albicans biofilm + clotrimazole, at 6 µM, hits give high values. In general terms: Alamar Blue is a resazurin reagent that responds to reducing activity.
As to `CCS(=O)(=O)NCCc1ccc(OC)c(OC)c1`, the inhibition is -1.71% (inactive).
For the compound `C=C(Cl)COC(=O)C1C2C=CC(C2)C1C(=O)O` (centres undefined), the inhibition was 6.89% (inactive).
With `Cc1cccc(NC(=O)C2CC(=O)OC23CCCC3)c1` (centres undefined), the inhibition was -0.65% (inactive).
With `Cc1ccc(-n2ccc(=O)c(C(=O)O)n2)cc1` the figure was 2.26% (inactive); with `Cc1nnc(SCc2nc3ccccc3nc2C)s1`, 5.78% (inactive); with `CCCc1nc(NCc2ccc3c(c2)OCO3)c2nnn(Cc3ccccc3Cl)c2n1`, 7.6% (inactive).
With `CCOC(=O)/C(C#N)=C\c1c(C)cc(C)c(COC(C)=O)c1C` the figure was 5.54% (inactive); with `O=C(NCC1CCCO1)c1ccc2ccccc2n1` (centres undefined), 2.84% (inactive).
For `CCOc1cccc(NC(=O)Cn2nc(-c3ccc4c(c3)OCCO4)ccc2=O)c1`, the inhibition was -3.83% (inactive).
Turning to `C=C(C)CNC(=S)/N=c1\scc(C)n1CC`, the inhibition was 1.12% (inactive).
On to `O=C(NCCSCc1ccccc1)c1ccc(Cl)c(S(=O)(=O)N2CCOCC2)c1`, for which the inhibition is 9.31% (inactive).
With `Cc1cc(C(=O)OC(C)C(=O)Nc2cccc(S(=O)(=O)N3CCOCC3)c2)c(C)o1` (centres undefined) the figure was 0.93% (inactive).
For `COc1ccc(S(=O)(=O)Nc2ccc3oc(C)c(C(C)=O)c3c2)cc1` the value was -2.16% (inactive); for `CCOc1ccccc1C(=O)NC1CC2CCCC(C1)N2Cc1ccccc1` (centres undefined), 1.7% (inactive).
For `CCc1c(O)cc2n(c1=O)-c1ccccc1C2(C)C` the value was 5.21% (inactive); for `CCOC(=O)c1c(NC(C)=O)sc2c(O)c(Br)ccc12`, 7.32% (inactive).
On to `CCN(CC)C(=O)CN(c1cccc(OC)c1)S(=O)(=O)c1ccc(C)cc1`, for which the inhibition was 3.27% (inactive).
`COc1ccc(CCNc2ncnc3nc[nH]c23)cc1OC`: the inhibition is 22.7% (active).
With `COC(=O)[C@@H](NC(=O)Nc1cc(Cl)ccc1C)C(C)C` the figure was 10.7% (inactive); with `COc1c(F)c(F)c(C(=O)O)c(Nc2ccccc2C)c1F`, 0.13% (inactive).
In the case of `CCOc1c(Br)cc(/C=C2\C(=O)N(CCC#N)N=C2C)cc1OC`, the inhibition is -1.46% (inactive).
With `CC(C)NC(=O)CSc1nnc(COc2ccccc2Cl)o1` the figure was 5.07% (inactive).
With `CC(C)C(=O)Nc1ccc2c(c1)oc1ccccc12` the figure was 9.6% (inactive).
With `COc1ccc(C2C(C#N)=C(/N=C/N3CCOCC3)OC3=C2C(=O)CC(C)(C)C3)cc1OC` (centres undefined) the figure was 13.5% (inactive); with `CCS(=O)(=O)Nc1ccc(C2=NN(S(=O)(=O)c3ccc(F)cc3)C(c3ccco3)C2)cc1` (centres undefined), 2.91% (inactive).
Turning to `CCCCCCNCCn1cnc2c(N)ncnc21`, the inhibition was 8.75% (inactive).
For `COC(=O)c1ccccc1NC(=O)CN(Cc1ccc(Cl)cc1)S(C)(=O)=O` the value was 9.25% (inactive); for `CCn1c(Cc2cccs2)nnc1SCC(=O)c1ccc(C)cc1`, 5.86% (inactive); for `Cc1nnc(SCC(=O)Nc2ncc3c(n2)CC(C)(C)CC3=O)s1`, 3.95% (inactive).
For `Cn1c(Cc2cccc3ccccc23)nnc1SCC(=O)N1CCN(c2cccc(Cl)c2)CC1` the value was 2.35% (inactive).
For `CCOc1cc(NC(=O)c2cnccn2)c(OCC)cc1NC(=O)c1ccc(C)cc1` the value was 10.1% (inactive); for `Cc1ccc(CN(N=Nc2nonc2N)c2nonc2N)c(C)c1`, 1.82% (inactive).
On to `NC1=NC(=O)C2(COC(c3ccccc3Cl)OC2)S1` (centres undefined), for which the inhibition was 14.2% (inactive).
Regarding `CCOc1ccc2c(c1)C(c1ccc(C)cc1)=NNC(c1ccc(C)cc1)=N2`, the inhibition was -0.27% (inactive).
With `CCC(C)NC(=O)c1ccccc1NC(=O)c1ccccc1N(C)S(C)(=O)=O` (centres undefined) the figure was -0.05% (inactive); with `Cc1ccc(C(c2nnnn2CS(=O)(=O)c2ccc(C)cc2)N2CCC(C(N)=O)CC2)cc1` (centres undefined), -1.5% (inactive); with `CC1(C)NC(=O)N(CCCCSc2ccc(Cl)cc2)C1=O`, 4.05% (inactive).
On to `CCOC(=O)c1cnc(SCC(=O)Nc2ccccc2C(=O)OC)nc1N`, for which the inhibition is 4.94% (inactive).
On to `O=C1N=C(N2CCCC2)S/C1=C\c1cccc(Br)c1`, for which the inhibition is 2.13% (inactive).
As for `CCC(C)NC(=O)c1cc(Cl)ccc1OC` (centres undefined), the inhibition is 3.81% (inactive).
With `C=CCOC(=O)C1=C(C)NC(SCC(=O)OCC)=C(C#N)C1c1ccc(C)cc1` (centres undefined) the figure was 3.88% (inactive); with `O=C(Cc1ccccc1)Nc1c(C(=O)N2CCCCCC2)cnn1-c1ccccc1`, -2.24% (inactive).
In the case of `COc1ccc(OC)c(-n2nnnc2SCC(=O)Nc2cc(C)ccc2OC)c1`, the inhibition is 4% (inactive).
As for `O=C(CCCn1c(SCC(=O)c2ccccc2)nc2ccccc2c1=O)NCC1CCCO1` (centres undefined), the inhibition was 0.02% (inactive).
With `COc1cc2c(cc1OC)C(C(C)C)=NC(C)(C)C2` the figure was 4.82% (inactive); with `CC(C)(C)c1ccc(OC2=CS(=O)(=O)c3ccccc32)cc1`, 1.17% (inactive); with `CC(C)Oc1ccc(C(=O)NC(C)(C)CO)cc1`, 0.21% (inactive).
For `c1ccc(-n2nc3ccccc3n2)cc1` the value was 9.8% (inactive); for `CS(=O)(=O)Nc1ccc(C(=O)N2CCCC2)cc1`, 6.23% (inactive).
With `CCOC(=O)c1sc(NC(=O)CSc2nc(C)cc(C(F)(F)F)n2)c(C#N)c1C` the figure was 4.2% (inactive); with `O=C(NCc1ccccc1)[C@@H]1CSC2c3ccccc3C(=O)N21` (some centres undefined), -0.55% (inactive); with `CN(C)S(=O)(=O)c1ccc(N2CCCC2)c(C(=O)NCc2ccccc2)c1`, -0.61% (inactive).
On to `O=C(Nc1cccc(NC(=O)c2ccco2)c1)c1cnccn1`, for which the inhibition was 4.07% (inactive).
As for `C=CCN(C(=O)Cn1ncc2c1-c1cc(C)ccc1OC2)c1ccccc1`, the inhibition was 3.48% (inactive).
On to `N#CC1=C(SCc2ccc(C#N)cc2)N=C(N)C(c2nc(-c3ccccc3)cs2)C12CCCCC2` (centres undefined), for which the inhibition was -2.54% (inactive).
With `Cc1ccc(OC(=O)c2ccccc2C(=O)OCC(F)(F)C(F)F)cc1`, the inhibition was -0.38% (inactive).
With `COC(=O)Nc1ncc(CN2CCCCC2)s1` the figure was -1.41% (inactive); with `O=C(NC1CCCCC1)C1CC(=O)N(CCc2ccccc2)C1` (centres undefined), 5.26% (inactive); with `CCOc1ccc(NC(=O)N(CC(C)C)CC(C)C)cc1`, -5.95% (inactive).
For `CCSc1nc(-c2ccc(OC)cc2)cc(-c2ccc(OC)cc2)c1C#N` the value was 3.4% (inactive); for `Cc1ccc(/C=N/NC(=O)C2=NNC(c3ccccc3)(c3ccccc3)C2)c(O)c1`, 2.75% (inactive).
Take `CCOc1ccc(C(=O)NC(C(=O)NCc2ccccn2)C(C)C)cc1` (centres undefined): the inhibition is -4.48% (inactive).
As for `COC(=O)c1ccccc1Oc1c(F)c(F)nc(N2CCOCC2)c1F`, the inhibition was 8.84% (inactive).
For `Cc1cc(C)c(OCC(=O)N/N=C/c2ccco2)c(C)c1` the value was -5.16% (inactive); for `Cc1ccc(-c2noc(CSc3nnc(-c4ccncc4)n3-c3ccc(F)cc3)n2)cc1`, 5.84% (inactive).
Turning to `CCn1c(=O)c(=O)n(CC)c2cc(S(=O)(=O)N3CCc4ccccc43)ccc21`, the inhibition was 1.66% (inactive).
On to `COc1ccc(C2=NOC3(CC(=O)N(c4ccc(Cl)cc4)C3=O)C2)c(OC)c1` (centres undefined), for which the inhibition is 8.25% (inactive).
In the case of `O=C(Nc1ccccc1-c1nnn(CC(=O)N2CCCc3ccccc32)n1)c1cccc(Cl)c1`, the inhibition is -4.65% (inactive).
As for `O=C(COC(=O)c1n[nH]c2ccccc12)NCc1ccccc1`, the inhibition was 1.24% (inactive).
As for `Cc1c(C=O)c2ccccn2c1C(=O)c1ccncc1`, the inhibition is -3.35% (inactive).
For `COc1ccc(Br)cc1CN1CCN(C(=O)c2cccc(OC)c2OC)CC1`, the inhibition is -0.18% (inactive).
As for `COc1ccc(NC(=O)Cn2c(=O)n(Cc3ccco3)c(=O)c3ccccc32)cc1`, the inhibition is 7.9% (inactive).
With `CC(=O)Oc1ccc(NC(=O)CCC2CCCCC2)c(C(=O)O)c1`, the inhibition is 4.27% (inactive).
For `CCCCNC(=O)C1CCCNC1=O` (centres undefined), the inhibition was 1.47% (inactive).
In the case of `O=C1Nc2cc(Cl)c(Cl)cc2N(O)N1c1cc(Cl)cc(Cl)c1`, the inhibition was -1.77% (inactive).
In the case of `O=C(NCCCn1ccnc1)Nc1ccc(Cl)cc1Cl`, the inhibition was 8.78% (inactive).
Consider `Cc1csc(OCC(=O)Nc2ccc(C)c(C)c2)n1`, for which the inhibition was 4.83% (inactive).
With `COc1ccccc1C(c1nnnn1C(C)(C)C)N1CCN(Cc2ccccc2)CC1` (centres undefined) the figure was -0.02% (inactive); with `COC(=O)c1sc(=S)n(-c2ccc(Cl)cc2)c1C`, 5.98% (inactive); with `COc1ccc(CNCCCO)cc1OC`, 5.75% (inactive).
With `O=C(NCc1ccccn1)c1cc(-c2ccccc2Cl)on1` the figure was -4.95% (inactive); with `COCCNC(=O)COc1ccccc1C`, 4.87% (inactive).
On to `Cc1ccccc1CSCCNC(=O)c1ccc(Cl)c(S(=O)(=O)N2CCOCC2)c1`, for which the inhibition was 3.05% (inactive).
For `COc1ccc(CN2CCCCC2C)cc1OC` (centres undefined), the inhibition was 0.38% (inactive).
Take `Cc1ccc(CS(=O)(=O)CCC(=O)NC2CC2)cc1`: the inhibition was 8.04% (inactive).
On to `Cc1cc(SCC(=O)c2ccccc2)nc(SCC(=O)c2ccccc2)n1`, for which the inhibition was 9.02% (inactive).
With `Cc1cccc(N2CCN(C(=O)c3cnn4c(C(F)F)cc(-c5ccccc5)nc34)CC2)c1C` the figure was 7.54% (inactive).
On to `COc1ccc(Nc2ncc(C(=O)N3CCN(c4ccccc4OC)CC3)c3ccccc23)cc1`, for which the inhibition is 10.1% (inactive).
For `CCOc1cccc(C(=O)Nc2nnc(-c3cccs3)s2)c1` the value was 5.64% (inactive).
With `COc1ccc(CCNS(=O)(=O)c2ccc(F)cc2)cc1OC` the figure was 0.3% (inactive); with `O=c1[nH][nH]c(C(F)(F)F)c1C=NCc1ccccc1Cl`, -3.59% (inactive).
With `O=C(CSc1nnc(-c2cccs2)n1Cc1ccccc1)N1CCc2ccccc2C1` the figure was 6.37% (inactive).
As to `CCc1cccc(C)c1N(C(=O)Cn1c(CO)nc2ccccc21)C(C)COC` (centres undefined), the inhibition is 2.34% (inactive).
On to `CCOC(=O)N1CCN(Cc2nc(N)nc(Nc3ccc(C)cc3)n2)CC1`, for which the inhibition was 4.91% (inactive).
Consider `CC(=O)N(C)c1ccc(NC(=O)C(F)(F)F)cc1`, for which the inhibition was 0.77% (inactive).
For `CCn1c(CC(=O)Nc2ccc(C)cc2)nnc1SCC(=O)Nc1nc(C)cs1` the value was 5.16% (inactive); for `CCN(c1ccccc1)S(=O)(=O)c1ccc(C(=O)Nc2nccs2)cc1`, 2.15% (inactive); for `COc1ccc(Nc2cc(=O)oc3ccccc23)cc1`, 5.52% (inactive).
With `Cc1ccc(NC(=O)N2CCC(c3nc4c(nnn4Cc4c(F)cccc4Cl)c(=O)[nH]3)CC2)cc1` the figure was 5.75% (inactive).
Take `Cc1cccc(CCNS(=O)(=O)c2ccc(S(=O)(=O)NC3CCCC3)cc2)c1`: the inhibition was -0.29% (inactive).
With `CC1CCc2c(nc3ncnn3c2Nc2ccc(OC(F)(F)F)cc2)C1` (centres undefined), the inhibition is 2.5% (inactive).
With `CC1CCCN(C(C(=O)Nc2ccc(C(C)C)cc2)c2ccc3c(c2)OCO3)C1` (centres undefined) the figure was 6.31% (inactive); with `Cc1ccc(-n2c(CNc3ccc(F)cc3)nnc2SCC(=O)N2CCOCC2)cc1`, 3.95% (inactive); with `CCCn1c(C)cc(C(=O)COC(=O)c2c(C)nn(-c3ccccc3)c2C)c1C`, -1.14% (inactive).
With `S=c1[nH]nc(-c2ccc(Cl)cc2)n1CC1CCCO1` (centres undefined) the figure was 7.93% (inactive).
With `Oc1ccc(-c2onc3ccc(Cl)cc23)cc1` the figure was 3.22% (inactive); with `CCOC(=O)C(C)n1cnc2sc(C)c(C)c2c1=O` (centres undefined), 9.63% (inactive).
`O=C1C(Cl)=C(N2CCOCC2)C(=O)N1c1ccccc1`: the inhibition is 3.34% (inactive).
As to `Cc1ccccc1-c1nnc(SCC(=O)NCc2ccc3c(c2)OCO3)n1C`, the inhibition was 4.85% (inactive).

The record behind these values is PubChem BioAssay AID834 (PCMD, 2007).
